Data on 57 molecules can be found in ChEMBL document CHEMBL4513216, “Probing the Open Global Health Chemical Diversity Library for Multistage-Active Starting Points for Next-Generation Antimalarials” (ACS Infect Dis, 2020).

Screen size: about 69,000 compounds; about 8,600 (12%) showed an effect of 50% or more. This excerpt belongs to a sample that is enriched for strong results.

The experiment deals with Plasmodium berghei. The experiment is described as follows: Screen against P. berghei liver stage (PbLuc), transformed with Luciferase, at 10uM. The class given is functional, HepG2. The conditions noted are these: tested at 10 uM.
Take `O=C(CCc1cc2n(n1)CCN(CCCn1cccc1)C2)N1CCCC1`: the INHIBITION is -1.54%.

Regarding `COCc1cnc2n1CCN(C(=O)C1=CCCCC1)C2C` (configuration not stated), the INHIBITION worked out at 14.2%. In the case of `CN(C)C(=O)N1C[C@H]2CC[C@@H](C1)N(C/C=C/c1ccc(F)cc1)C2` it was -27.7%. In the case of `CN1CCN(C2CCN(CCOc3cccc(Cl)c3)CC2)C1=O`, the INHIBITION is reported as 51.1%. In the case of `O=C(Cc1ccsc1)N1CCC(c2n[nH]c3nccnc23)CC1` it was -0.902%. As to `CC(C)Nc1ncnc2c1CCN(C(=O)CCc1ccccc1)CC2`, the INHIBITION is given as 61.4%.

On to `CC(=O)N1N=C(c2ccco2)OC1C(=O)NCCc1ccc(O)cc1` (configuration not stated), for which the INHIBITION was 48%. In the case of `CNc1cncc(C2CCCN2S(=O)(=O)c2ccc(F)cc2)n1` (configuration not stated), the INHIBITION is listed as 35.2%. In the case of `COc1ccc2c(c1)C1(CCN(Cc3ccncc3)CC1)N(C)CC2` it was -9.67%; in that of `Fc1ccc(CN2CCC3(CC2)CCN(Cc2nccs2)CC3)cc1`, 42.6%; in that of `Cc1cc(C)nc(NC(=O)NCCCSc2nncn2C)n1`, 9%. As for `COCCCS(=O)(=O)N1CCN(c2cccc(O)c2)CC1`, the INHIBITION was found to be 14.6%. In the case of `CO[C@H]1CCN(Cc2nccs2)C[C@@H]1Cc1ccccc1` it was 69.5%; in that of `Cc1ccc(-c2nc(CN(Cc3ccco3)C3CCS(=O)(=O)C3)cs2)o1` (configuration not stated), 62.8%; in that of `Cc1nc(-c2ccc(C(=O)O)cc2)cc(C2CCN(C(C)C)CC2)n1`, 26.3%. As to `CCCc1cc(N2CCCC2Cn2nc(C)nc2C)n2ncnc2n1` (configuration not stated), the INHIBITION came to 53.4%. With `Cc1cccc2nc(C(=O)N3CCC4(CCC(=O)N(C)C4)CC3)c(F)n12` the figure was 33.4%; with `COCC(=O)N1CCN(C(=O)Cc2cccs2)[C@H]2CS(=O)(=O)C[C@H]21`, -6.11%; with `CC(=O)N1CCN(c2ccnc(C)n2)CC(COc2ccccc2)C1` (configuration not stated), 1.11%.

On to `CNC(=O)N1CCc2nc(C(=O)Nc3cccnc3)sc2CC1`, for which the INHIBITION was 42.6%.

Regarding `O=C(c1ccncc1)N1CCOC2(COCCN(c3cncnc3)C2)C1` (configuration not stated), the INHIBITION turned out to be 37.8%.

In the case of `CN(C)S(=O)(=O)N1CCN(c2ccnc(N3CCCCC3)n2)CC1`, the INHIBITION is listed as 43.1%.

For `CN(Cc1cccc(F)c1)C(=O)CN1CCCC1CCc1ccccc1` (configuration not stated), the INHIBITION was 5.14%. For the molecule `CCCc1nc(N2CCCN3CCC[C@H]3C2)c2cnn(C)c2n1`, the INHIBITION came out at 27.7%. In the case of `Cc1nn(CC(C)C)c(N(C)C)c1CNCc1ccccc1CO` it was -21.8%. In the case of `Cc1cc(C(=O)N2CCN(S(C)(=O)=O)[C@@H](C)C2)c(F)cc1F` it was -14.2%. With `Cc1cccc(-c2noc(CN3CCCC3Cn3cncn3)n2)c1` (configuration not stated) the figure was 19.4%. For `CCN1CCN(C(=O)c2cnc3c(cnn3C3CCCC3)c2)CC1`, the INHIBITION is 19.2%.

`CO[C@@H]1CCN(S(=O)(=O)N(C)C)[C@@H]2CN(Cc3cccnc3)C[C@@H]21`: the INHIBITION is listed as 36.2%.

On to `COc1ccc(S(=O)(=O)N2CCC[C@@H]3CN(C(=O)C4CC4)C[C@@H]32)cc1F`, for which the INHIBITION is on record as 40.75%.

As for `Cc1nc(CN2CCCN(Cc3nc4ccccc4o3)CC2)no1`, the INHIBITION is reported as -24.7%. `CCC(C)NC(=O)Cn1c(Nc2cc(C)cc(C)c2)nc(C)cc1=O` (configuration not stated): the INHIBITION is reported as 55.4%. With `CC(CCc1ccccc1)NC(=O)CNCCCN1CCOCC1` (configuration not stated) the figure was 32.7%. With `COc1ccc(C(=O)NC2CC2)c(OC2CCN(C(C)CO)CC2)c1` (configuration not stated) the figure was 76.6%. In the case of `O=C(NC[C@H]1C[C@@H]2CN(C(=O)c3ccno3)C[C@@H]2O1)C1CCC1`, the INHIBITION is on record as 70.4%. Turning to `CC1CCCN(Cc2ccc(CNC(=O)NCc3ccncc3)cc2)C1` (configuration not stated), the INHIBITION was determined as 22.5%. `c1ccc(C2=NOC3(CCN(Cc4c[nH]c5ccccc45)CC3)C2)cc1`: the INHIBITION came to 63.1%. In the case of `Cc1cccc(=O)n1CCC(=O)N1CC[C@@](O)(C2CCC2)[C@H](C)C1` it was 47.6%; in that of `Cc1cc(NC(=O)C(C)Nc2cccc(COCc3ccco3)c2)no1` (configuration not stated), 11.1%; in that of `COc1ccc(CN(C)[C@@H]2CN(C(=O)c3cccnc3)C[C@H]2O)cc1`, 52%. Consider `c1ccc(OC[C@]23COC[C@H]2CN(C2CCOCC2)C3)nc1`, for which the INHIBITION is -4.32%.

Turning to `CN1C(=O)C2(CCN(CCO)C2)c2ccccc21` (configuration not stated), the INHIBITION is reported as 34.7%. For `CCS(=O)(=O)N1CCn2cc(CN(C)Cc3ccco3)nc2C1`, the INHIBITION is given as 47.4%. In the case of `Cn1ccc(-c2cc(C(=O)N3CCC(C(N)=O)CC3)c3ccccn23)n1` it was -23.1%; in that of `COCCN(C)C(C(=O)O)c1ccc(C)c(C)c1` (configuration not stated), 19.4%; in that of `CCOc1ccc(C(=O)NCCCNc2ncccn2)cc1`, 41.5%.

Turning to `CN(C)[C@@H]1CO[C@H](CNC(=O)c2ccccc2)[C@H]1O`, the INHIBITION was determined as 53%.

As to `CC(=O)N(Cc1noc(C)n1)C1CCN(Cc2ccccn2)C1` (configuration not stated), the INHIBITION is reported as -39.7%. With `COc1ccccc1COCC(O)CN1CCC(c2ccn[nH]2)CC1` (configuration not stated), the INHIBITION is 46.2%.

`CCN(C(=O)CN1CCCC1c1cc(C)no1)c1ccccc1C` (configuration not stated): the INHIBITION is reported as 62.4%. In the case of `C/C=C(\C)CN1C[C@H](NC(=O)c2cnc(O)cn2)C[C@H]1C(=O)NCC` it was -7.17%.

Regarding `CC(C)(C)c1noc(CCC(=O)N2CCN(Cc3ccco3)CC2)n1`, the INHIBITION came out at 19.9%. Turning to `Cn1ccnc1CN1CCCC(CCc2ccc(F)c(F)c2)C1` (configuration not stated), the INHIBITION was 37.7%. As for `Cc1ccc(C(=O)NCC2CCN(Cc3ccccc3C#N)C2)cn1` (configuration not stated), the INHIBITION is reported as 58.6%. In the case of `CN(C)C(=O)CO[C@H]1CN(Cc2cccc(F)c2)[C@@H]2CCCO[C@H]12` it was 43.1%; in that of `CN1CCC(CCc2ccnc(NC(=O)c3ccccn3)c2)CC1`, 67.45%; in that of `CCc1oc(C(=O)N2CC[C@@H]3CC[C@H](C2)N3)cc1CN(CC)CC`, 29.4%.
